From PubChem BioAssay (NCI)
About 83,000 compounds went through this panel and 20% of them were active in at least one assay; those are over-represented in the sample as a whole.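 Assay: single dose, 48 h. Readout: percent growth (0 = no net growth; negative = cell death). Active: <10.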 Values without a mark were called inactive. Active and inactive are the calls of the source.

system: SN12C renal; assay: NCI-60 one-dose screen, 48 h (100 = growth as untreated, 0 = no growth, -100 = all killed); details: 10 µM unless noted

Row | Structure (SMILES) | growth
1 | C=C1C(=O)O[C@H]2[C@H]1CC/C(COC(=O)NCCc1cccc(OC)c1)=C\CC[C@@]1(C)O[C@@H]21 | 42.6%
2 | COc1ccccc1OCC(=O)Nc1sc2c(c1C(N)=O)CCC2 | 64.2%
3 | CCc1c(C(=O)Nc2ccc3ccccc3c2)[nH]c(C)c1C(C)=O | 96.6%
4 | CCC(=O)Oc1ccc2c(c1)CC[C@@H]1[C@@H]2CC[C@]2(C)C[C@H](OC(=O)CC)C[C@@H]12 | 70.4%
5 | COC(=O)CCCCN=Cc1c(O)c(O)c(C(C)C)c2cc(C)c(-c3c(C)cc4c(C(C)C)c(O)c(O)c(C=NCCCCC(=O)OC)c4c3O)c(O)c12 | 16.1%
6 | COc1ccc2c(c1)C(C)Cc1c(N(C)C)ncnc1N2C (stereo not drawn) | 43.6%
7 | Cc1ccc(S(=O)(=O)OCC(=O)Nc2ccc(C(=O)O)c(O)c2)cc1 | 105%
8 | O=C(O)c1ccc(-n2cc(CNc3ccc(C(F)(F)F)cc3)c(-c3ccccc3)n2)cc1 | 94.6%
9 | Cc1cc(C(=O)CSc2nc3ccccc3c(=O)[nH]2)c(C)n1C | 95.4%
10 | CC/C=C\C[C@H](O)C/C=C1/C(=O)C(Cl)=C[C@@H]1C/C=C\CCCC(=O)OC | -51.7% (active)
11 | CCSc1nnc(Nc2ccc(C(C)C)cc2)s1 | 76.7%
12 | Cc1ccc2nc(-c3c(N)n[nH]c3CCCO)[nH]c(=O)c2c1 | 104%
13 | COc1cc(C(=O)N2CCN(C(=O)c3ccco3)CC2)c(N)cc1OCc1ccccc1 | 101%
14 | O=C(Nc1cccc(Cl)c1)c1cc([N+](=O)[O-])ccc1O | 55.1%
15 | O=C(CNC(=O)c1cccc2ccccc12)Nc1ccccc1Oc1ccccc1 | 21.8%
16 | Nc1cccc2c1CN(C1CCC(=O)NC1=O)C2=O (stereo not drawn) | 106%
17 | Nc1ccc(S(=O)(=O)c2ccc(Cl)cc2)cc1 | 95.3%
18 | CNC(=O)c1cc(Oc2ccc3c(c2)sc2nc(-c4ccc(Cl)cc4)cn23)ccn1 | 95.9%
19 | Cc1cc(C)c2c(=O)[nH]c(SCC(=O)Nc3cccc(S(=O)(=O)N(C)C)c3)nc2n1 | 109%
20 | CSc1ccccc1C#C/C=C\C#Cc1ccccc1N1CCCC1=O | 72.1%

Row | Structure (SMILES) | growth
21 | O=S(=O)(NCCCNc1cc(-c2cn(-c3ccccc3)nc2-c2cccc(O)c2)ccn1)c1ccc(Cl)cc1 | 34.5%
22 | CC(=O)Oc1cccc(OC(C)=O)c1OC(C)=O | 99.4%
23 | C=C1C(=O)O[C@H]2[C@H]1CC/C(COC(=O)NCCc1ccc(Br)cc1)=C\CC[C@@]1(C)O[C@@H]21 | 16.8%
24 | O=S=Nc1ccc([N+](=O)[O-])cc1 | 98.7%
25 | COc1ccc(N=C2NN=C(c3ccc(F)cc3)CS2)cc1OC | 98.1%
26 | NC(C(=O)O)C(O)c1ccc(OCc2ccccc2)c(OCc2ccccc2)c1 (stereo not drawn) | 107%
27 | CC/C=C\C[C@H]1C/C=C2/C(=O)C(Cl)=C[C@@H]2C/C=C\CCCC(=O)O1 | -1.11% (active)
28 | Cc1sc2nc(CSc3nnc(-c4ccco4)o3)[nH]c(=O)c2c1C | 114%
29 | O=S(=O)(NCCCNc1cc(-c2cn(-c3ccccc3)nc2-c2cccc(O)c2)ccn1)c1cccc2ccccc12 | 51.4%
30 | CN(C)c1nc(N)c(N=O)c(N)n1 | 110%
31 | O=C1NC(Cc2c[nH]c3ccccc23)C(=O)N1Cc1ccc(Cl)cc1 (stereo not drawn) | 99.7%
32 | COC(=O)c1ccc(C)cc1 | 107%
33 | COC(=O)CCCCCN=Cc1c(O)c(O)c(C(C)C)c2cc(C)c(-c3c(C)cc4c(C(C)C)c(O)c(O)c(C=NCCCCCC(=O)OC)c4c3O)c(O)c12 | 19.8%
34 | O=S(=O)(NCCCNc1nccc(-c2c(-c3ccc(F)c(O)c3)nc3sccn23)n1)c1ccc(Cl)cc1 | 77.4%
35 | COc1ncc(-c2ccc3ncnc(Nc4cccc(Cl)c4)c3c2)cc1N(S(C)(=O)=O)S(C)(=O)=O | 64.5%
36 | CC(Br)C(O)c1cc2c(cc1Br)OCO2 (stereo not drawn) | 112%
37 | O=S(=O)(NCCCNc1cc(-c2cn(-c3ccccc3)nc2-c2cccc(O)c2)ccn1)c1ccc(Br)cc1 | 16.5%
38 | COc1ccc2c(c1)NC(=O)CN2c1nc(C)nc2ccccc12 | 24.7%
39 | NC(=O)c1c(NC(=O)c2ccc3c(c2)OCO3)sc2c1CCC(=O)C2 | 8.18% (active)

system: UO-31 renal; assay: as above; details: 10 µM unless noted

Row | Structure (SMILES) | growth
40 | C=C1C(=O)O[C@H]2[C@H]1CC/C(COC(=O)NCCc1cccc(OC)c1)=C\CC[C@@]1(C)O[C@@H]21 | 32%
41 | COc1ccccc1OCC(=O)Nc1sc2c(c1C(N)=O)CCC2 | 26.5%
42 | CCc1c(C(=O)Nc2ccc3ccccc3c2)[nH]c(C)c1C(C)=O | 86.8%
43 | CCC(=O)Oc1ccc2c(c1)CC[C@@H]1[C@@H]2CC[C@]2(C)C[C@H](OC(=O)CC)C[C@@H]12 | 71.7%
44 | COC(=O)CCCCN=Cc1c(O)c(O)c(C(C)C)c2cc(C)c(-c3c(C)cc4c(C(C)C)c(O)c(O)c(C=NCCCCC(=O)OC)c4c3O)c(O)c12 | 14.7%
45 | COc1ccc2c(c1)C(C)Cc1c(N(C)C)ncnc1N2C (stereo not drawn) | 56.6%
46 | Cc1ccc(S(=O)(=O)OCC(=O)Nc2ccc(C(=O)O)c(O)c2)cc1 | 53%
47 | O=C(O)c1ccc(-n2cc(CNc3ccc(C(F)(F)F)cc3)c(-c3ccccc3)n2)cc1 | 80.5%
48 | Cc1cc(C(=O)CSc2nc3ccccc3c(=O)[nH]2)c(C)n1C | 38.9%
49 | CC/C=C\C[C@H](O)C/C=C1/C(=O)C(Cl)=C[C@@H]1C/C=C\CCCC(=O)OC | -94.5% (active)
50 | CCSc1nnc(Nc2ccc(C(C)C)cc2)s1 | 39.5%
51 | Cc1ccc2nc(-c3c(N)n[nH]c3CCCO)[nH]c(=O)c2c1 | 63.9%
52 | COc1cc(C(=O)N2CCN(C(=O)c3ccco3)CC2)c(N)cc1OCc1ccccc1 | 41.9%
53 | O=C(Nc1cccc(Cl)c1)c1cc([N+](=O)[O-])ccc1O | 45.5%
54 | O=C(CNC(=O)c1cccc2ccccc12)Nc1ccccc1Oc1ccccc1 | 33.8%
55 | Nc1cccc2c1CN(C1CCC(=O)NC1=O)C2=O (stereo not drawn) | 101%
56 | Nc1ccc(S(=O)(=O)c2ccc(Cl)cc2)cc1 | 86.4%
57 | CNC(=O)c1cc(Oc2ccc3c(c2)sc2nc(-c4ccc(Cl)cc4)cn23)ccn1 | 85.7%
58 | Cc1cc(C)c2c(=O)[nH]c(SCC(=O)Nc3cccc(S(=O)(=O)N(C)C)c3)nc2n1 | 94.6%
59 | CSc1ccccc1C#C/C=C\C#Cc1ccccc1N1CCCC1=O | 23.3%

Row | Structure (SMILES) | growth
60 | O=S(=O)(NCCCNc1cc(-c2cn(-c3ccccc3)nc2-c2cccc(O)c2)ccn1)c1ccc(Cl)cc1 | 10%
61 | CC(=O)Oc1cccc(OC(C)=O)c1OC(C)=O | 76.6%
62 | C=C1C(=O)O[C@H]2[C@H]1CC/C(COC(=O)NCCc1ccc(Br)cc1)=C\CC[C@@]1(C)O[C@@H]21 | -20.5% (active)
63 | O=S=Nc1ccc([N+](=O)[O-])cc1 | 78.3%
64 | COc1ccc(N=C2NN=C(c3ccc(F)cc3)CS2)cc1OC | 44.2%
65 | NC(C(=O)O)C(O)c1ccc(OCc2ccccc2)c(OCc2ccccc2)c1 (stereo not drawn) | 92.1%
66 | CC/C=C\C[C@H]1C/C=C2/C(=O)C(Cl)=C[C@@H]2C/C=C\CCCC(=O)O1 | -93.8% (active)
67 | Cc1sc2nc(CSc3nnc(-c4ccco4)o3)[nH]c(=O)c2c1C | 106%
68 | O=S(=O)(NCCCNc1cc(-c2cn(-c3ccccc3)nc2-c2cccc(O)c2)ccn1)c1cccc2ccccc12 | 20.6%
69 | CN(C)c1nc(N)c(N=O)c(N)n1 | 101%
70 | O=C1NC(Cc2c[nH]c3ccccc23)C(=O)N1Cc1ccc(Cl)cc1 (stereo not drawn) | 76%
71 | COC(=O)c1ccc(C)cc1 | 101%
72 | COC(=O)CCCCCN=Cc1c(O)c(O)c(C(C)C)c2cc(C)c(-c3c(C)cc4c(C(C)C)c(O)c(O)c(C=NCCCCCC(=O)OC)c4c3O)c(O)c12 | 19.5%
73 | O=S(=O)(NCCCNc1nccc(-c2c(-c3ccc(F)c(O)c3)nc3sccn23)n1)c1ccc(Cl)cc1 | 67.8%
74 | COc1ncc(-c2ccc3ncnc(Nc4cccc(Cl)c4)c3c2)cc1N(S(C)(=O)=O)S(C)(=O)=O | 25.9%
75 | CC(Br)C(O)c1cc2c(cc1Br)OCO2 (stereo not drawn) | 88.6%
76 | O=S(=O)(NCCCNc1cc(-c2cn(-c3ccccc3)nc2-c2cccc(O)c2)ccn1)c1ccc(Br)cc1 | 3.1% (active)
77 | COc1ccc2c(c1)NC(=O)CN2c1nc(C)nc2ccccc12 | 26.8%
78 | NC(=O)c1c(NC(=O)c2ccc3c(c2)OCO3)sc2c1CCC(=O)C2 | -93.4% (active)
